BAZ2B inh: qHTS Assay for Inhibitors of BAZ2B; AlphaScreen BAZ2B-H3K14Ac peptide displacement; Potency, µM (series often up to 114 µM), most hits filed as inhibitors; 360,000 tested, 4.4% active; AID 504333, 2011; note: nearly all actives have a fitted effect of over 60% in size
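AlphaScreen displacement: compounds (up to 110uM) incubated 30 min at room temperature with a preformed 50 nM BAZ2B/50 nM biotinylated H3K14Ac peptide complex in PBS pH 7.4 with Tween-20. Donor and acceptor beads at 10 ug/mL final added, 20 min light-protected before reading.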
JMJD2A Tudor: qHTS Assay for Inhibitors of JMJD2A-Tudor Domain; AlphaScreen JMJD2A-Tudor / H3K4me3 peptide binding; Potency, µM (doses to about 114 µM), actives largely listed as inhibitors; 390,000 tested, 4.4% active; AID 504339, 2011; note: nearly all actives have a fitted effect of over 50% in size
G9a block: qHTS Assay for Inhibitors of Histone Lysine Methyltransferase G9a; G9a H3K9 monomethylation, AlphaScreen, 2 h; Potency, µM (top dose mostly 102 µM), most hits filed as inhibitors; 350,000 tested, 8.8% active; AID 504332, 2011; note: nearly all actives have a fitted effect of over 75% in size
Target sequence (Q96KQ7 913-1193 limits assumed): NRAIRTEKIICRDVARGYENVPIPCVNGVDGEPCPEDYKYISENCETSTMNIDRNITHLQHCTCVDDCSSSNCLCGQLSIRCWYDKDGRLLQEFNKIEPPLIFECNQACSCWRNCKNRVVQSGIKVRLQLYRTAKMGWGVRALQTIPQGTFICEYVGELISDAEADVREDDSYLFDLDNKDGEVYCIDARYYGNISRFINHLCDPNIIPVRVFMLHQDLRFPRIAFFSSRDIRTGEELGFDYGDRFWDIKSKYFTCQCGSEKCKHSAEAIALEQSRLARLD
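AlphaScreen read-out: biotin-H3K9 peptide (500 nM) methylation by 20 nM enzyme with 20 uM SAM, 2 h at room temperature after 15 min compound preincubation; anti-monomethyl H3K9 antibody plus donor/acceptor beads, 10 min dark.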
Sfp inh: qHTS Assay for Inhibitors of Bacillus subtilis Sfp phosphopantetheinyl transferase (PPTase). 4'-phosphopantetheinyl transferase ffp (Bacillus subtilis), Q9F4F7. Biochemical Sfp PPTase activity, qHTS. Potency, µM, hits mostly inhibitors. 310,000 tested, 3.5% active. AID 1490, 2009;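 note: the enzyme is Sfp with the accession as filed and its product quenches rhodamine fluorescence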
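Buffer: 50 mM Hepes-Na pH 7.6, 10 mM MgCl2, 0.01% Nonidet P-40, 0.01% BSA. Enzyme 15 nM, pre-exposed to compound 15 min; substrates then added and fluorescence change tracked over 30 min.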
HP1b chromo inh: HTS for Inhibitors of HP1-beta Chromodomain Interactions with Methylated Histone Tails | AlphaScreen HP1-beta / biotin-H3K9me3 peptide binding | AID 540317, 2011 | Potency, µM (highest dose often 114 µM), hits mostly inhibitors | 390,000 tested, 0.56% active; note: nearly all actives have a fitted effect of over 70% in size
Target sequence (P83916 whole entry, looked up): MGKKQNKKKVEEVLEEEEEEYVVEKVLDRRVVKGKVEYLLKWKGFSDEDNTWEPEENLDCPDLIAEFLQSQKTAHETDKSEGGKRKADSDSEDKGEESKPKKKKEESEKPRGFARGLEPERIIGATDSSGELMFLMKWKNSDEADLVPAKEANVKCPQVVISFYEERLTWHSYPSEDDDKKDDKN
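HP1-beta protein (50 nM final) preincubated 30 min at room temperature with biotinylated H3(1-18)K9me3 peptide (50 nM) in PBS pH 7.4, 0.01% Tween-20, then compound added for 30 min. AlphaScreen streptavidin donor/nickel chelate acceptor beads (10 ug/mL final), 30 min dark, luminescence read.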
ALOX12 inh: Primary qHTS assay for inhibitors of human arachidonate 12S-lipoxygenase (ALOX12): Round 2; AID 1671190, 2021; purified 12hLO, xylenol orange hydroperoxide absorbance; Potency, µM (highest dose often 108 µM), usual class: inhibitors; Polyunsaturated fatty acid lipoxygenase ALOX12 (Homo sapiens), P18054; 580,000 tested, 1.1% active
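Hydroperoxide product was detected by ferrous iron/xylenol orange as the 573 to 405 nm absorbance ratio. Arachidonic acid at 40 uM (final) was turned over for 30 min at room temperature by 150 nM human 12hLO, pH 7.0 Hepes buffer, after 15 min compound preincubation.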
A number is an active result; 0 = inactive; ? = inconclusive; - = not tested or not shown; [ ] = another dose, or the depositor's remark. Rows were chosen to be rich in hits. Some 8.7% of all compounds tested hit in one or more screens of this group. Calls come from the whole dose curve; as a rule, active = well fitted curve in the direction sought with a large enough effect; inconclusive = small, poorly fitted or top-dose-only effect, or another doubt; inactive = no such curve, though single readings can be large; an effect the other way counts as inactive or inconclusive.

SMILES | BAZ2B inh | JMJD2A Tudor | G9a block | Sfp inh | HP1b chromo inh | ALOX12 inh
CCCCCCN1C2=NCCN2c2ccccc21 | 0 | 0 | ? | 0 | 0 | 0
C[n+]1cc(-c2ccccc2)n2c1CCCCC2 | 44.7µM | 0 | 70.8µM | 0 | 0 | -
O=[N+]([O-])c1ccc(S(=O)(=O)Nc2cccc(-c3ccc(N4CCOCC4)nn3)c2)cc1 | 0 | 0 | 25.1µM | - | 0 | 0
CCOC(=O)c1[nH]c2ccccc2c1NC(=O)CCC1CCCCC1 | - | - | - | - | - | 0
COc1ccccc1N1C(=O)CSC1=NC(=O)c1ccccc1 | 0 | 0 | - | 0 | 0 | 0
NCCNCCN | - | - | - | 3.16µM | - | -
CCCOc1ccccc1C(N)C(=O)OCC (configuration not stated) | - | - | - | - | - | 0
CCOc1cc(N2CCOCC2)c(OCC)cc1NC(=O)CSc1nccc(C)n1 | 0 | 0 | 0 | 0 | 0 | 0
COc1ccc(NC(=O)C(CCCCNC(=O)OC(C)(C)C)NC(=O)OCc2ccccc2)cc1 (configuration not stated) | ? | ? | 3.5µM | 0 | 0 | ?
CN1CCN(CC#CC(C)(O)C2CC3C=CC2C3)CC1 (configuration not stated) | ? | 50.1µM | 22.4µM | 0 | 0 | ?
CCCCCNC(=O)C(c1ccccc1F)n1c(=O)c(-c2ccco2)nc2ccccc21 (configuration not stated) | - | - | - | - | - | 20µM
Cc1cccc(C(=O)Nc2ccc(C(=O)N/N=C/c3ccco3)cc2)c1 | - | 44.7µM | - | - | ? | 0
Cc1cccc(N2CCc3c2nc2ccc(Br)cc2c3N)c1 | 0 | 0 | ? | 12.6µM | 0 | ?
COc1ncccc1-c1nnn(-c2ccccc2Br)n1 | - | 0 | - | - | 0 | 28µM
Cc1c(C)c2cc(Cl)c(O)c(CN(C)C)c2oc1=O | 0 | 18µM | 0[12.7 µM] | 0 | 0 | 0
COC(=O)c1c(NC(=O)CN2CCNC(=O)C2)sc2c1CCCCC2 | - | - | - | - | - | 0
Cc1c(C(=O)N(C)C)sc2nc(-c3ccccn3)[nH]c(=O)c12 | 10µM | 50µM | ? | 89µM | 0 | 0
Cc1ccc(NCCC(=O)c2cccs2)cc1Cl | 0 | 0 | 0 | 0 | 0 | 0
O=C(NCC1(COc2ccccc2)C[C@@H](O)[C@@H](O)C1)C1CCCC1 (some centres not stated) | - | - | - | - | - | 0
C[C@]1(CO)C2CC[C@@H](O)[C@@H](CC(=O)N3CCOCC3)[C@]2(C)CC[C@H]1OC(=O)Nc1ccccc1 (some centres not stated) | - | - | - | - | - | 0
CCC(C(=O)Nc1nc(C)cs1)c1ccccc1 (configuration not stated) | 0 | 50.1µM | 0 | 0 | 0 | 0
O=C(O)c1cccc(NC(=O)C2C3C=CC(C3)C2C(=O)O)c1 (configuration not stated) | 0 | 0 | 50µM | 0 | 0 | 0
COC(=O)C(C)Sc1nnc(Cc2cc(=O)[nH]c(=O)[nH]2)n1-c1cccc(OC)c1 (configuration not stated) | 0 | 0 | ? | 0 | 0 | ?
N[C@H]1CCC[C@@H](C(=O)NCc2nc(-c3cccc(F)c3)c(-c3ccccn3)[nH]2)C1 | - | - | - | - | - | 0
COc1ccccc1CCC(=O)N1CCN(S(=O)(=O)c2cc(C(F)(F)F)ccc2Cl)CC1 | 0 | 0 | 8.9µM | - | 0 | ?
SMILES | BAZ2B inh | JMJD2A Tudor | G9a block | Sfp inh | HP1b chromo inh | ALOX12 inh
COc1ccc(S(=O)(=O)N/N=C\c2ccccc2F)cc1 | 0 | 0 | 40µM | 0 | 0 | 0
COc1cc(C)cc2oc(=O)c(CC(=O)NCc3ccc(F)cc3)c(C)c12 | - | - | - | - | - | 0
CC(C)c1ccc(C2NC(=O)NC3=C2CCc2ccccc23)cc1 (configuration not stated) | 0 | 0 | 31.6µM | 0 | 0 | ?
Cc1ccnn1CCC(=O)N1CCOC(Cc2ccc(F)cc2)C1 (configuration not stated) | - | - | - | - | - | 0
CCOc1ccc(C(=O)NC2CCCN(c3cc(-c4ccc(F)cc4)[nH]n3)C2)cc1 (configuration not stated) | - | - | - | - | - | 0
C=CCNC(=S)N(Cc1ccc(C)cc1)Cc1ccco1 | - | - | - | - | - | 0
O=C1NNC(c2ccccc2)=N/C1=C\c1ccco1 | 70.8µM | ? | - | 35.5µM | 0 | ?
O=C(CN1CCOCC1)Nc1ccc(Cl)cc1 | 0 | 0 | 0[0.501 µM] | 0 | 0 | ?
CN(Cc1ccc(C(N)=O)cc1)C(=O)c1cc2ccccc2[nH]1 | - | - | - | - | - | 0
COc1ccc(C2=CC3=C(Br)C(=O)C(C)(OC(=O)c4ccc(Cl)nc4)C(=O)C3=CO2)cc1 (configuration not stated) | 56µM | 79µM | 0 | 0 | 50µM | -
Cc1ccccc1NC(=O)c1sc2c(c1C)C(c1ccsc1)CC(=O)N2 (configuration not stated) | - | - | - | - | - | 0
Cc1sc2nc(CSC(C)C(=O)Nc3cc(S(C)(=O)=O)ccc3Cl)[nH]c(=O)c2c1C (configuration not stated) | 0 | 0 | 50.1µM | - | 0 | ?
COc1ccc(CCNC(=O)CS(=O)(=O)c2cn(CC(=O)N3CCCC3)c3ccccc23)cc1OC | - | 0 | 50.1µM | 0 | 0 | 0
O=C(/C=C/c1ccccc1Cl)NCc1ccccc1 | 0 | 0 | 0[0.501 µM] | 0 | 0 | 0
CC(C)(C)Cc1nnc(NC(=O)CN2C(=O)c3ccccc3C2=O)s1 | 0 | 0 | 35µM | ? | ? | ?
CCOc1ccc(C2c3c(oc4cc(C)c(C)cc4c3=O)C(=O)N2CCCN2CCOCC2)cc1 (configuration not stated) | 0 | 0 | 28.2µM | 50.1µM | 0 | 0
COc1ccc(-n2cc(CNCCc3cnc[nH]3)c(-c3cccc(F)c3)n2)cc1 | 50.1µM | ? | 0 | 0 | 0 | 0
CC(C)(C)CN[C@@H]1CO[C@H](CNC(=O)c2ccccc2)[C@H]1O | - | - | - | - | - | 0
O=C(Nc1ccc(N2CCOCC2)c(S(=O)(=O)Nc2ccc(Cl)cc2)c1)c1cnccn1 | ? | 0 | - | 5.6µM | ? | 8.9µM
COc1ccc(CN(C(=O)c2nn(C)c(=O)c3ccccc23)C2CCS(=O)(=O)C2)cc1 (configuration not stated) | - | - | - | - | - | 0
c1cnc2c(c1)ncn2C1CC1 | - | - | - | - | - | 0
COc1ccc(C(=O)N2CCN(c3ccccc3OC)CC2)cc1 | 0 | 0 | ? | 0 | 0 | 0

Assay outcomes (PubChem)
